Sm TGR inh: blocks Schistosoma mansoni thioredoxin glutathione reductase. AID 485364. purified TGR, DTNB reduction, TNB absorbance 405 nm. 360,000 tested, 3% active. Potency, µM (titrated, usually from 114 µM), for inactives: at the top dose activity change, negative = inhibition, hits mostly inhibitors; note: % is set by controls: 0 for no effect and ±100 for the full control effect; nearly all actives have a fitted effect of over 60% in size
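First, TGR (20 nM dispensed) and NADPH were mixed with compound. Second, a 15 min room-temperature incubation followed. Third, further NADPH and then DTNB were added to start the reaction. Finally, TNB absorbance was monitored kinetically.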
LmPK inhibitor: LmPK (Leishmania mexicana) enzyme inhibition. Q27686. purified LmPK, Kinase-Glo ATP luminescence, 1 h. Potency, µM (doses to about 57.5 µM), inactives show top-dose activity change, negative = inhibition, usual class: inhibitors. 290,000 tested, 0.37% active. AID 1721; note: % is set by controls: 0 for no effect and ±100 for the full control effect
Target sequence (Q27686 whole entry, looked up): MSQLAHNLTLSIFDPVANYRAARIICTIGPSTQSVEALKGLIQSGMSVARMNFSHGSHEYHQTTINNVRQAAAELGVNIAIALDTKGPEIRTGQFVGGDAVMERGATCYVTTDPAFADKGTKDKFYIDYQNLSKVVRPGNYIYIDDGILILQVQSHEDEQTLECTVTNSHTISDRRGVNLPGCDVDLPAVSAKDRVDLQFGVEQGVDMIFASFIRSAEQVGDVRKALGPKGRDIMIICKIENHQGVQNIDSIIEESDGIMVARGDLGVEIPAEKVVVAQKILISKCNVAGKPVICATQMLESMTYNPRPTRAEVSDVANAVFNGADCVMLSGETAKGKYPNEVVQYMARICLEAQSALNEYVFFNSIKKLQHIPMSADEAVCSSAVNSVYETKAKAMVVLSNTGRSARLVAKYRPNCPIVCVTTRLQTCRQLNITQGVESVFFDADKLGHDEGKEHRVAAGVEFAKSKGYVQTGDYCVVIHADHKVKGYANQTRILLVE
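Purified LmPK (0.1 nM) converted ADP (0.1 mM) to ATP with PEP (0.5 mM) in imidazole buffer pH 7.2 with KCl and MgCl2, 1 h at room temperature. ATP was read by Kinase-Glo luminescence; data normalized to uninhibited and no-enzyme controls.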
RE007 growth inh: less growth of the S. pombe RE007 Vpr strain; S. pombe RE007 Vpr strain, BacTiter-Glo ATP luminescence, 24 h; Potency, µM (highest dose often 92.2 µM), for the others: top-dose activity change, negative = less growth, actives largely listed as inhibitors; 360,000 tested, 0.21% active; active = well fitted falling curve with a large enough effect; inconclusive = small, poorly fitted or top-dose-only effect; inactive = no such curve, though single readings can be large or run the other way; note: % is set by controls: 0 for no effect and ±100 for the full control effect; nearly all actives have a fitted effect of over 50% in size
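Fission yeast RE007 carrying one integrated HIV-1 vpr copy, seeded at OD 0.01 in PMG+AL medium with 23 nL pinned compound. Grown 24 h at 30 degrees; viability read by BacTiter-Glo luminescence after 5 min.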
NS1 inh: inhibitors of influenza NS1 protein function | Potency, µM (highest dose often 46.1 µM), without a hit: at the top dose activity, positive = more growth | 270,000 tested, 0.4% active | AID 2326; calls by dose curve; note: actives are rising curves; nearly all actives have a fitted effect of over 50% in size
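Compounds were scored for reversing the slow growth caused by influenza A NS1 in S. cerevisiae, measured by optical density at 600 nm. Assay medium contained 2% galactose at pH 6.0; NS1-free yeast of the same strain were the positive control.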
Giardia FBPA inh: inhibitors of Giardia lamblia fructose-1,6-bisphosphate aldolase; purified Giardia FBPA; Potency, µM (top dose mostly 59.6 µM), for the others: at the top dose activity, negative = inhibition, actives largely listed as inhibitors; 290,000 tested, 0.71% active; AID 2451; note: % is set by controls: 0 for no effect and ±100 for the full control effect; nearly all actives have a fitted effect of over 55% in size
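Giardia FBPA (40 nM reagent) was preincubated 10 min at RT with compound (up to 57.5 uM final), then substrate plus GAPDH/TPI/NAD/arsenate coupling system with diaphorase/resazurin was added; resorufin fluorescence (525/598 nm) was read after 20 min.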
TbPYK inhibitor: T. brucei pyruvate kinase inhibition; Q57TT1; TbPYK enzyme, Kinase-Glo Plus ATP luminescence, 45 min; Potency, µM (doses to about 76.8 µM), without a hit: at the highest dose activity, negative = inhibition, most hits filed as inhibitors; 410,000 tested, 0.12% active; AID 624173; note: % is set by controls: 0 for no effect and ±100 for the full control effect; nearly all actives have a fitted effect of over 50% in size
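TbPYK + substrate in 50 mM TEA pH 7.2, 100 mM KCl, 10 mM MgCl2, 0.05% BSA, 0.01% Tween-20; cpd pinned; ADP 130 uM final; 45 min RT; Kinase-Glo Plus 10 min; luminescence endpoint.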
* hit, by the source's call; ? = inconclusive; . = no result given; [ ] = dose if it differs, or a comment. This is a sample that favours compounds with a hit; in the whole collection about 3.5% have one here. Unless noted, calls come from the whole dose curve; as a rule, active = well fitted curve in the direction sought with a large enough effect; inconclusive = small, poorly fitted or top-dose-only effect, or another doubt; inactive = no such curve, though single readings can be large; an effect the other way counts as inactive or inconclusive. Potency is the fitted concentration of half-maximal effect.

SMILES	Sm TGR inh	LmPK inhibitor	RE007 growth inh	NS1 inh	Giardia FBPA inh	TbPYK inhibitor
COc1cc(OC)c(NC(=O)c2nn(-c3ccc(C)cc3)c(=O)c3c2c2ccccc2n3C)cc1Cl	3%	.	.	.	.	2%
CC(=O)c1cc2c(cc1NC(=O)CCC1CCCC1)OCO2	2%	0%	.	-8%	-1%	.
COc1cc(C(=O)NCC(c2ccco2)S(=O)(=O)c2ccccc2)cc(OC)c1OC (stereo not drawn)	-13%	.	.	.	.	0%
COc1ccc(NC(=O)c2c(NCc3ccc(OC)c(OC)c3OC)sc3c2CCC3)c(OC)c1	40µM*	.	.	.	.	?
CCC(C)Sc1cc(C)c(C#N)c2nc3ccccc3n12 (stereo not drawn)	-14%	5%	-8%	-16%	15%	-2%
O=C(CSc1ncnc2sc3c(c12)CCCC3)c1ccco1	-24%	3%	-10%	-14%	6%	-19%
COc1ccc(OC)c(NC(=O)CN2C(=O)COc3ccc(S(=O)(=O)NC4CCCC4)cc32)c1	10%	.	.	.	.	-2%
CCc1nc2ccc(C(=O)NCc3ccc(N(C)C)cc3)cc2nc1CC	0%	.	.	.	.	3%
COc1ccc(C(=O)/C=C/Sc2nc3ccccc3o2)cc1	0.32µM*	-5%	13%	-6%	-2%	2%
O=C(N/N=C\C=C\c1ccco1)C1COc2ccccc2O1 (stereo not drawn)	3.2µM*	8%	7%	3%	?	-11%
O=C(C1CCC(C(=O)N2CCc3ccccc32)CC1)N1CCc2ccccc21 (stereo not drawn)	-6%	-2%	-1%	2%	0%	-8%
Cc1c(Cl)cccc1NC(=S)NN1CCOCC1	32µM*	3%	11%	2%	-1%	-1%
COc1ccc(C(C)=O)cc1Cn1c(=O)cc(C)[nH]c1=O	40µM*	-5%	-6%	-12%	15%	0%
CCN1C(=O)c2cccc3cccc1c23	11µM*	1%	-2%	-48%	?	-6%
CCOC(=O)COc1ccc(C)cc1C(=O)c1ccn2nc(-c3ccc(Cl)cc3)cc2n1	-8%	.	.	.	.	-12%
CCOc1ccc(NC(=O)Cn2cc(S(=O)(=O)N3CCN(c4ccccc4F)CC3)c3ccccc3c2=O)cc1	-4%	.	.	.	.	2%
COc1ccc(NC(=O)c2ccco2)cc1N	-5%	-12%	-3%	6%	40µM*	-14%
Cc1cccc(C(=O)NCC(c2ccco2)S(=O)(=O)c2cccs2)c1 (stereo not drawn)	7.1µM*	.	.	.	.	-2%
O=C(/C=C/c1ccncc1)c1ccc2c(c1)OCCO2	45µM*	-16%	-24%	-5%	0%	-6%
Cc1nnc(N/N=C/c2ccc([N+](=O)[O-])cc2)n1N	53%	18%	16%	.	16µM*	3%
O=C(Oc1ccc(F)cc1)c1nc(SCc2ccc(F)cc2)ncc1Cl	0%	.	.	.	.	-3%
Nc1c(C(=O)Nc2ccc(Br)cc2)sc2nc(N3CCOCC3)c3c(c12)CCCC3	.	.	-15%	.	.	-23%
O=C(NCc1ccc(F)cc1)c1ccc(CS(=O)(=O)Cc2ccccc2F)o1	40µM*	2%	-9%	-4%	-2%	2%
Cc1ccc(CNC(=O)Cc2c(C)c3c(cc(C)c4c(C)coc43)oc2=O)cc1	0%	.	.	.	.	0%
CCC/C=C1\CCCOC(C(=O)NCc2ccccc2)(C(F)(F)F)C1 (stereo not drawn)	.	.	.	.	-2%	.
SMILES	Sm TGR inh	LmPK inhibitor	RE007 growth inh	NS1 inh	Giardia FBPA inh	TbPYK inhibitor
COc1cccc(OCCSc2nnc3sc4ccccc4n23)c1	7%	4%	16%	-35%	16µM*	5%
COc1cc(NC(=O)C(CCSC)NS(=O)(=O)c2ccc3c(c2)oc(=O)n3C)cc(OC)c1 (stereo not drawn)	-5%	.	.	.	.	5%[15.4 µM]
O=C(O)/C=C/C(=O)N(CC1CCCO1)C1CC(=O)N(c2c(Cl)cccc2Cl)C1=O (stereo not drawn)	40µM*	15%	-14%	0%	-1%	3%
O=C(CSc1nc2c([nH]c3ccccc32)c(=O)n1-c1ccccc1)N1CCCC1	-12%	.	.	.	.	4%
CC(=O)Nc1ccc(Nc2ncnc3c2c(-c2ccccc2)cn3-c2ccc(C)c(Cl)c2)cc1	-4%	.	.	.	.	-10%
Nc1cc(S(=O)(=O)N2CCOCC2)ccc1N1CCCCC1	.	.	0%	.	.	?
C#CCOc1ccc(C2C3=C(CC(C)(C)CC3=O)N(CC(=O)O)C3=C2C(=O)CC(C)(C)C3)cc1	0%	-1%	0%	?	-7%	-2%
CC(C)(C)OC(=O)NCC1CCN(S(=O)(=O)Cc2ccccc2)CC1	0%	4%	14%	1%	5%	-5%
O=C(/C=C/c1ccc(O)c(O)c1)OC1C(O)CC(OC(=O)/C=C/c2ccc(O)c(O)c2)(C(=O)O)CC1O (stereo not drawn)	-12%	2µM*	3%	4%	-25%	?
O=C(CCS(=O)(=O)c1cccc2nonc12)NCc1ccc(Cl)cc1	35µM*	7%	-4%	.	0%	2%
C(=N\c1nc2ccccc2n1CCN1CCCCC1)/c1cccs1	6%	-2%	-3%	3%	-8%	-1%
C=C1C(=O)OC2CC1C(OC(C)=O)CC(C)=CCCC(C)=CCC[C@@]2(C)O (stereo partly drawn)	.	.	.	.	-1%	.
CN(c1ccccc1)S(=O)(=O)c1ccc(C(=O)OCC(=O)NCc2ccco2)cc1	25µM*	-11%	-11%	-6%	-4%	-6%
O=C(/C=C/c1ccccc1)Nc1cc(NC(=O)/C=C/c2ccccc2)cc(C(=O)O)c1	40µM*	2%	-18%	?	12%	-27%
Cc1ccc(N2C(=O)CC(Nc3ccc(Cl)c(S(=O)(=O)N(C)C)c3)C2=O)c(C)c1 (stereo not drawn)	32µM*	-1%	-6%	-8%	-2%	5%
CCc1ccccc1N1C(=O)N(CC(=O)c2ccc(OC)cc2)c2ccccc2S1(=O)=O	4%	.	.	.	.	6%
Cc1cc(C)cc(OCC(=O)NCC2(N(C)C)CCCCC2)c1	2%	.	.	.	.	-3%
COc1cccc(NC(=O)c2cc(-c3ccc(C)o3)nc3ccccc23)c1	35µM*	-10%	-14%	18%	8%	-21%
CCOC(=O)C1(CCOc2ccccc2)CCN(Cc2ccc(OC)c(O)c2)CC1	-1%	-2%	-4%	14%	2%	-1%
